Inconclusive results are not listed. Calls of active or inactive are those of the source. The calls were made as follows: active = hit-call score of the fitted dose curve at least 0.9, where 1 is the maximum; inconclusive = response in the unintended direction; inactive = score below 0.9.

From PubChem BioAssay (EPA / NIEHS) come the findings set out here.

This test in a line: ACEA_AR_agonist_AUC_viability: ACEA Biosciences xCELLigence Real-Time Cell Analysis on Androgen Receptor Agonism for Viability (AID 2283775). The procedure:
ACEA_AR_agonist is a cell-based, single-readout assay that uses 22Rv1, a human prostate cancer cell line, with measurements taken at 80 hours after chemical dosing in a 384-well plate, although TO5 and TO6 (mc0.srcf) used a 96-well plate. Differences in plate size can be ignored given data normalization.ACEA_AR_80hr is one of two assay component(s) measured or calculated from the ACEA_AR assay. It is designed to make measurements of real-time cell-growth kinetics, a form of growth reporter, as detected with electrical impedance signals by Real-Time Cell Electrode Sensor (RT-CES) technology.Data from the assay component ACEA_AR_AUC_viability was analyzed in the positive analysis fitting direction relative to DMSO as the negative control and baseline of activity. Using a type of growth reporter, loss-of-signal activity can be used to understand changes in the viability. Furthermore, this assay endpoint can be referred to as a secondary readout, because this assay has produced multiple assay endpoints where this one serves a viability function. To generalize the intended target to other relatable targets, this assay endpoint is annotated to the cell cycle intended target family, where the subfamily is cytotoxicity.
The xCELLigence system Multi-E-Plate stations were used to measure the time-dependent response to chemicals. Each compound was tested in an eight-point, 1:4 serial dilution series starting at a maximum final concentration of 100 uM. A maximum starting concentration of 0.5% DMSO was present in the 100 uM chemical samples and was diluted along with the test article dilution series. The screen was performed in biological duplicate using two separate, 96-well, E-Plates 96 for each dilution series (n = 2). Positive controls (MG132 and testosterone) and a negative control (assay media) were tested in quadruplicate on each testing plate. Then, 0.5% and 0.125% DMSO were tested in duplicates in each plate to serve as solvent controls for the 2 highest concentrations of testing compounds: 100 uM and 25 uM. Reference compounds were tested with 8 concentrations with 1:5 serial dilutions. All screening was carried out by ACEA Biosciences, Inc. (San Diego, CA). 22Rv1 cells purchased from ATCC were maintained in media supplemented with 10% fetal bovine serum (FBS). Before screening, 22Rv1 cells were preconditioned in assay medium. Cells were then detached and seeded in E-Plates 96 in assay medium. After overnight monitoring of growth once every hour, compounds were added to […] cells and remained in the medium until the end of the experiment. Cellular responses were then recorded once every 5 min for the first 5 h, and once every hour for an additional 100 h.
On to `c1ccc2n[nH]nc2c1`, for which the molecule was called inactive. As to `O=C1c2ccccc2C(=O)N1CCc1noc(-c2ccc(CN3CCCCCC3)s2)n1`, the AC50 was 13.2 µM (active).

For `NC(=O)c1nc(-c2cccc(-c3cc(F)ccc3OCC(F)(F)C(F)(F)F)c2)n[nH]1`, the AC50 is 24.6 µM (active).

`Cc1cc2c(cc1C(F)(F)F)N(C(=O)Nc1ccc(Oc3cccnc3C)nc1)CC2`: the AC50 is 17.1 µM (active).

`O=C(O)c1ccccc1-n1cc(C(=O)O)c(=O)c2cc(Nc3c(F)cc(F)cc3Cl)c(Cl)cc21`: the outcome was inactive. For `NCc1cccc(C2CCN(C(=O)c3ccc(C#Cc4ccccc4F)o3)CC2)c1`, the AC50 is 21.2 µM (active). The same measure, in the same setting: under `Cc1ccc2oc(CN(Cc3ccccc3)C(=O)Nc3c(F)cc(F)cc3F)c(-c3ccc(Cl)cc3)c2c1` stands 9.77 µM (active); under `CN1C(=O)N(c2ccccc2Br)Cc2cnc(Nc3ccc4c(c3)OCC(CO)O4)nc21` (stereo not given), 20.5 µM (active); under `C[C@]12CC[C@@H]3c4ccc(O)cc4CC[C@H]3[C@@H]1CC[C@H]2O`, 90.7 µM (active). On to `CCN(Cc1cccnc1)C(=O)c1cccc(Cl)c1[C@]1(C)C(=O)N(Cc2ccc(OC)cc2OC)c2ccc(Cl)cc21`, for which the AC50 is 23.8 µM (active). On the same count and under the same terms, the result for `CN(C)c1ccc(C(=C2C=CC(=[N+](C)C)C=C2)c2ccc(N(C)C)cc2)cc1` reads 0.281 µM (active); that for `COc1cc(C(=O)NC2CCN(C)CC2)ccc1Nc1ncc2c(n1)N(C1CCCC1)CC(F)(F)C(=O)N2C`, 0.00301 µM (active); that for `Cc1c2ccccc2c(C)c2c1ccc1ccccc12`, 50 µM (active). Same read-out and setting: the result for `CC(C)(c1cc(Br)c(O)c(Br)c1)c1cc(Br)c(O)c(Br)c1` reads 25 µM (active). Take `CCCC(=O)OCCC(C)C`: the molecule was classed as inactive. For the molecule `O=C1O[C@H]([C@@H](O)CO)C(O)=C1O`, the call was inactive. Regarding `O=c1[nH]sc2ccccc12`, the AC50 is 14.1 µM (active).

As to `CCCCCCCCCCCCO`, the result was inactive. As for `CC[C@H](NC(=O)c1cc(F)ccc1NS(=O)(=O)c1cccc2cccnc12)c1ccccc1`, the AC50 is 57.2 µM (active).

As for `CN(C)C(=O)C1(N2CCCCC2)CCN(CC[C@@]2(c3ccc(Cl)c(Cl)c3)CN(C(=O)c3ccccc3)CCO2)CC1`, the AC50 is 10.5 µM (active). On the same count and under the same terms, under `OC12N=C(c3ccccc3)SC1Cc1cc(Cl)ccc12` (stereo not given) stands 83.3 µM (active). With `CC(C)(O)c1ccc(CNC(=O)c2cccnc2Oc2ccc3nonc3c2)cc1`, the molecule was called inactive.

Turning to `CCCOC(=O)c1cc(O)c(O)c(O)c1`, the AC50 is 50 µM (active).

With `Cc1ccc(C(C)C)cc1`, the outcome was inactive. Same read-out and setting: the result for `Cc1ncc(CO)c(CO)c1O` reads “inactive”. Take `CC/C(=C(/CC)c1ccc(O)cc1)c1ccc(O)cc1`: the AC50 is 21.3 µM (active). As for `Clc1ccccc1C(c1ccccc1)(c1ccccc1)n1ccnc1`, the AC50 is 16.9 µM (active). For `Clc1cc(Cl)c2c(c1)N=C1CCCCCN1C2`, the molecule was classed as inactive. As to `O=C(Nc1ccc(Cl)cc1)Nc1ccc(Cl)c(Cl)c1`, the AC50 is 6.35 µM (active). For the molecule `CCCCOC(=O)CC(CC(=O)OCCCC)(OC(C)=O)C(=O)OCCCC`, the molecule was called inactive. With `O=C1CCC(C2CCCCC2)CC1`, the AC50 was 50 µM (active). Consider `O=c1ccc2ccccc2o1`, for which the molecule was called inactive. Turning to `Cc1oc2c(NC(=O)c3c(Cl)cccc3Cl)cccc2c1C(C)(C)O`, the AC50 was 22.8 µM (active). Still for that read-out and setting: the result for `CCCCOC(=O)c1ccc(O)cc1` reads 69.5 µM (active); that for `O=c1c(-c2ccc(O)cc2)coc2cc(O)cc(O)c12`, 62.9 µM (active); that for `O=CCCCC=O`, 35.2 µM (active).

For the molecule `Cc1cc(F)ccc1-c1cc(N2CC[C@@H](O)[C@H]2CO)ncc1N(C)C(=O)C(C)(C)c1cc(C(F)(F)F)cc(C(F)(F)F)c1`, the AC50 was 8.51 µM (active). For the molecule `OCCO`, the call was inactive.

In the case of `C[C@]12CC[C@@H]3c4ccc(O)cc4CC[C@H]3[C@@H]1CCC2=O`, the molecule was called inactive.

Take `CC(C)(C)c1csc(-c2cc3cc(OCc4ccccc4CC(=O)O)ccc3o2)n1`: the AC50 was 21.1 µM (active).
